“And” between values parts separate entries of the source, which are not always exact repeats. Equal entries are not always repeated. Records with an inconclusive call do not appear. Unmarked numbers belong to inactive results. Calls follow the shape of the dose curve; as a rule, active = well fitted inhibition curve with a large enough effect; inconclusive = small, poorly fitted or top-dose-only effect; inactive = flat fitted curve, though single readings scatter.
% is scaled to controls: 0 for no effect and ±100 for the full control effect.

The first experiment is described as follows: Drug repurposing screens with cells derived from glioblastoma tumor samples (AID 1345199). Also: nearly all actives have a fitted effect of over 40% in size. Conditions: GBM patient neurospheres viability, ATP luminescence, 48 h; at 45.9 µM (top of the series); tumour line B. In a few lines: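 Four patient lines of CD133+ GBM neurospheres were screened at several concentrations; hits were retested in those lines plus three slower-growing GBM lines, using 48-hour treatment and ATP-based viability.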
Take `Cc1cccc(C)c1N(CCCc1cccnc1)C(=O)C(C)N` (stereo not given): the activity, negative = cell killing was -3.85%.
`CNC[C@@H]1CC[C@@H](N)[C@@H](O[C@H]2[C@H](O)[C@@H](O[C@H]3OC[C@](C)(O)[C@H](NC)[C@H]3O)[C@H](N)C[C@@H]2N)O1`: the activity, negative = cell killing is -14.4%.
For `CC(C)(C)CC(=O)OCC(=O)[C@@]12OC(C)(C)O[C@@H]1C[C@H]1[C@@H]3CCC4=CC(=O)C=C[C@]4(C)[C@@]3(F)[C@@H](O)C[C@@]12C`, the activity, negative = cell killing was -19.8%.
For `COC(C)=O`, the activity, negative = cell killing is -2.89%.
Turning to `C/C=C(/CC[C@@H](C)[C@H]1CC[C@H]2C3=CC[C@H]4[C@H](C)[C@@H](O)CC[C@]4(C)[C@H]3CC[C@]12C)C(C)C`, the activity, negative = cell killing is -6.71%.
The same measure, in the same setting: for `NCCCNCCCCNC(=O)C(O)NC(=O)CCCCCCN=C(N)N` (stereo not given) the value was -10.7%; for `COc1cc(C[C@@H]2NCCc3cc(O)c(O)cc32)cc(OC)c1OC`, 13.6%; for `CCCCCCCCCCCCCCCC(=O)OC[C@@H](COP(=O)([O-])OCC[N+](C)(C)C)OC(=O)CCCCCCCCCCCCCCC`, -16.6%.
For the compound `CN1CC(O)c2cc(N=NC(N)=O)c(O)cc21` (stereo not given), the activity, negative = cell killing was -10.8%.
On to `O=C(O)c1cccc(/C=C2/C[C@@H]3[C@@H](/C=C/[C@@H](O)C4CCCCC4)[C@H](O)C[C@@H]3O2)c1`, for which the activity, negative = cell killing is -4.9%.
For the compound `O=C(Nc1ccc(/C=C/c2ccc(NC(=O)c3cc(S(=O)(=O)O)c4cccnc4c3O)cc2S(=O)(=O)O)c(S(=O)(=O)O)c1)c1cc(S(=O)(=O)O)c2cccnc2c1O`, the activity, negative = cell killing is -15.1%.

Staying with this experiment, now noted: GBM patient neurospheres viability, ATP luminescence, 48 h; at 45.9 µM (top of the series); tumour line D.
For the compound `CC(=O)O[C@H]1CC[C@@]2(C)C(=CC[C@H]3[C@@H]4CC[C@H](C(C)=O)[C@@]4(C)CC[C@@H]32)C1`, the activity, negative = cell killing is -28.1%.
As for `CC(=O)O[C@H]1C[C@@H]2CC[C@@H]3[C@H](CC[C@@]4(C)[C@H]3C[C@H](N3CC[N+](C)(C)CC3)[C@@H]4OC(C)=O)[C@@]2(C)C[C@@H]1N1CC[N+](C)(C)CC1`, the activity, negative = cell killing is 1.51%.
On to `NNc1nnc(Cc2ccncc2)c2ccccc12`, for which the activity, negative = cell killing is -26.1%.
As for `O=C(Cn1c(=O)sc2ccc(Cl)cc21)N1CCN(CCO)CC1`, the activity, negative = cell killing was -6.64%.
On the same count and under the same terms, for `CCC(c1ccccc1)c1noc(CCN(CC)CC)n1` (stereo not given) the value was -10.2%; for `COC1=C(C(=O)O)N2C(=O)[C@@H](NC(=O)[C@H](N)C3=CCC=CC3)[C@H]2SC1`, -11%; for `CCCCCCCC/C=C\CCCCCCCC(=O)OC[C@@H](O)[C@H]1OC[C@H](O)[C@H]1O`, 1.42%.
Regarding `CCOC(=O)Cc1cccc(-c2cc(CCCCCCc3ccc(O[C@H]4O[C@H](COC(C)=O)[C@@H](OC(C)=O)[C@H](OC(C)=O)[C@@H]4OC(C)=O)c(-c4cccc(CC(=O)OCC)c4)c3)ccc2O[C@H]2O[C@H](COC(C)=O)[C@@H](OC(C)=O)[C@H](OC(C)=O)[C@@H]2OC(C)=O)c1`, the activity, negative = cell killing was -4.61%.
As for `C[C@]12CC[C@@H]3c4ccc(OS(=O)(=O)O)cc4CC[C@H]3[C@@H]1CCC2=O`, the activity, negative = cell killing is 4.49%.
On the same count and under the same terms, for `Cc1cccc(C)c1N(CCCc1cccnc1)C(=O)C(C)N` (stereo not given) the value was -15.3%.
On to `CNC[C@@H]1CC[C@@H](N)[C@@H](O[C@H]2[C@H](O)[C@@H](O[C@H]3OC[C@](C)(O)[C@H](NC)[C@H]3O)[C@H](N)C[C@@H]2N)O1`, for which the activity, negative = cell killing is -20.8%.
Regarding `COC(C)=O`, the activity, negative = cell killing was 6.97%.
Regarding `C/C=C(/CC[C@@H](C)[C@H]1CC[C@H]2C3=CC[C@H]4[C@H](C)[C@@H](O)CC[C@]4(C)[C@H]3CC[C@]12C)C(C)C`, the activity, negative = cell killing is -7.38%.
`CCOC(=O)COc1ccc2c(=O)cc(-c3ccccc3)oc2c1`: the activity, negative = cell killing is -18.4%.
As for `COc1cc(C[C@@H]2NCCc3cc(O)c(O)cc32)cc(OC)c1OC`, the activity, negative = cell killing was -12.2%.
Still for that read-out and setting: for `CCCCCCCCCCCCCCCC(=O)OC[C@@H](COP(=O)([O-])OCC[N+](C)(C)C)OC(=O)CCCCCCCCCCCCCCC` the value was 2.92%.
Take `O=C(O)c1cccc(/C=C2/C[C@@H]3[C@@H](/C=C/[C@@H](O)C4CCCCC4)[C@H](O)C[C@@H]3O2)c1`: the activity, negative = cell killing is -11.8%.
As for `O=C(Nc1ccc(/C=C/c2ccc(NC(=O)c3cc(S(=O)(=O)O)c4cccnc4c3O)cc2S(=O)(=O)O)c(S(=O)(=O)O)c1)c1cc(S(=O)(=O)O)c2cccnc2c1O`, the activity, negative = cell killing is 6.57%.

The experiment is the same for the next values; noted with them: GBM patient neurospheres viability, ATP luminescence, 48 h; at 46.1 µM (top of the series); tumour line C.
For the compound `CC(=O)O[C@H]1CC[C@@]2(C)C(=CC[C@H]3[C@@H]4CC[C@H](C(C)=O)[C@@]4(C)CC[C@@H]32)C1`, the activity, negative = cell killing was -12%.
On the same count and under the same terms, for `CC(=O)O[C@H]1C[C@@H]2CC[C@@H]3[C@H](CC[C@@]4(C)[C@H]3C[C@H](N3CC[N+](C)(C)CC3)[C@@H]4OC(C)=O)[C@@]2(C)C[C@@H]1N1CC[N+](C)(C)CC1` the value was 2.56%; for `NNc1nnc(Cc2ccncc2)c2ccccc12`, -26.3%; for `O=C(Cn1c(=O)sc2ccc(Cl)cc21)N1CCN(CCO)CC1`, 15.7%.
`CCC(c1ccccc1)c1noc(CCN(CC)CC)n1` (stereo not given): the activity, negative = cell killing is -2.54%.
The same measure, in the same setting: in the case of `COC1=C(C(=O)O)N2C(=O)[C@@H](NC(=O)[C@H](N)C3=CCC=CC3)[C@H]2SC1` it was 6.55%; in that of `CCOC(=O)Cc1cccc(-c2cc(CCCCCCc3ccc(O[C@H]4O[C@H](COC(C)=O)[C@@H](OC(C)=O)[C@H](OC(C)=O)[C@@H]4OC(C)=O)c(-c4cccc(CC(=O)OCC)c4)c3)ccc2O[C@H]2O[C@H](COC(C)=O)[C@@H](OC(C)=O)[C@H](OC(C)=O)[C@@H]2OC(C)=O)c1`, 18%; in that of `C[C@]12CC[C@@H]3c4ccc(OS(=O)(=O)O)cc4CC[C@H]3[C@@H]1CCC2=O`, -5.66%.
`CNC[C@@H]1CC[C@@H](N)[C@@H](O[C@H]2[C@H](O)[C@@H](O[C@H]3OC[C@](C)(O)[C@H](NC)[C@H]3O)[C@H](N)C[C@@H]2N)O1`: the activity, negative = cell killing was 16.1%.
For the compound `CC(C)(C)CC(=O)OCC(=O)[C@@]12OC(C)(C)O[C@@H]1C[C@H]1[C@@H]3CCC4=CC(=O)C=C[C@]4(C)[C@@]3(F)[C@@H](O)C[C@@]12C`, the activity, negative = cell killing is -0.929%.
Take `COC(C)=O`: the activity, negative = cell killing was 7.29%.
Take `C/C=C(/CC[C@@H](C)[C@H]1CC[C@H]2C3=CC[C@H]4[C@H](C)[C@@H](O)CC[C@]4(C)[C@H]3CC[C@]12C)C(C)C`: the activity, negative = cell killing is 9.21%.
With `CCOC(=O)COc1ccc2c(=O)cc(-c3ccccc3)oc2c1`, the activity, negative = cell killing is -1.42% and -17.4%.
The same measure, in the same setting: for `NCCCNCCCCNC(=O)C(O)NC(=O)CCCCCCN=C(N)N` (stereo not given) the value was -21.3%; for `CCCOc1ccc2nc(NC(=O)OC)sc2c1`, -26.8%.
Turning to `COc1cc(C[C@@H]2NCCc3cc(O)c(O)cc32)cc(OC)c1OC`, the activity, negative = cell killing is -8.42%.
For the compound `CCCCCCCCCCCCCCCC(=O)OC[C@@H](COP(=O)([O-])OCC[N+](C)(C)C)OC(=O)CCCCCCCCCCCCCCC`, the activity, negative = cell killing is 0.955%.
Same read-out and setting: for `CN1CC(O)c2cc(N=NC(N)=O)c(O)cc21` (stereo not given) the value was 26.2%.
Turning to `O=C(O)c1cccc(/C=C2/C[C@@H]3[C@@H](/C=C/[C@@H](O)C4CCCCC4)[C@H](O)C[C@@H]3O2)c1`, the activity, negative = cell killing was -8.79%.
Same read-out and setting: for `O=C(Nc1ccc(/C=C/c2ccc(NC(=O)c3cc(S(=O)(=O)O)c4cccnc4c3O)cc2S(=O)(=O)O)c(S(=O)(=O)O)c1)c1cc(S(=O)(=O)O)c2cccnc2c1O` the value was -10.9%.
Turning to `Cc1ccc(/C(=C\CN2CCCC2)c2cccc(/C=C/C(=O)O)n2)cc1`, the activity, negative = cell killing is -12.4%.

Values taken from PubChem BioAssay (NCATS).
